The values that follow come from PubChem BioAssay.

Assay [1] in a line: compound effects on lung adenocarcinoma cell viability – A549, calcein-AM fluorescence, 48 h, basal, profiling panel (AID 1162). Also: test concentration not given here. The following applies: higher = more signal.
A short description of assay [2]: compound effects on differentiated 3T3-L1 adipocyte viability – cell-based, 3T3-L1 adipocytes, calcein-AM fluorescence, 48 h, basal, profiling panel (AID 1163). Also: test concentration not given here. The following applies: 3T3-L1 adipocytes viability, higher = more signal.
Assay [3] in a line: compound effects on hepatocellular carcinoma cell viability – HepG2, calcein-AM fluorescence, 48 h, basal, profiling panel (AID 1164). Also: test concentration not given here. Conditions: higher = more signal.
Assay [4] in a line: compound effects on multiple myeloma cell viability – MM1S, calcein-AM fluorescence, 48 h, basal, profiling panel (AID 1165).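 Also: viability of MM1S multiple myeloma cells under basal unstimulated conditions; test concentration not given here.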 The following applies: higher = more signal.
A short description of assay [5]: calcein-AM signal in unstimulated myeloma cells – cell-based, calcein-AM fluorescence, 48 h, PK04 Diversity Set, profiling panel (AID 1166).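 Also: cells grown under basal conditions without added stimulus; test concentration not given here.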 The following applies: RPMI8226 myeloma viability, higher = more signal.
Assay [6] in a line: JC-1 mitochondrial signal, unstimulated HepG2 cells – cell-based, JC-1 fluorescence, 24 h, 100 nL compound, profiling panel (AID 1167). Also: test concentration not given here. The following applies: HepG2 mitochondrial potential, higher = more signal.
Assay [7] in a line: JC-1 mitochondrial signal, unstimulated adipocytes – cell-based, JC-1 fluorescence, 3T3-L1 adipocytes, 24 h, 100 nL compound, profiling panel (AID 1168). Also: test concentration not given here. Conditions: JC-1 mitochondrial fluorescence, higher = more signal, called active from +8 up or from −8 down.
A short description of assay [8]: JC-1 mitochondrial signal, unstimulated myeloma cells – cell-based, JC-1 fluorescence, RPMI8226, 24 h, 100 nL compound, profiling panel (AID 1169). Also: test concentration not given here. The following applies: JC-1 mitochondrial potential fluorescence, higher = more signal.
The nature of assay [9]: JC-1 mitochondrial signal, unstimulated MM1S myeloma – cell-based, JC-1 fluorescence, 24 h, 100 nL compound, profiling panel (AID 1170). Also: test concentration not given here. Conditions: MM1S mitochondrial potential, higher = more signal.
Assay [10] is described as follows: resazurin metabolic signal in A549 cells – cell-based, resazurin fluorescence, 24 h, PK04 Diversity Set, profiling panel (AID 1171). Also: test concentration not given here. Conditions: A549 viability, higher = more signal, called active from +8 up or from −8 down. (Alamar Blue is a resazurin reagent that responds to reducing activity.)
The nature of assay [11]: resazurin metabolic signal in HepG2 cells – cell-based, resazurin fluorescence, 24 h, PK04 Diversity Set, profiling panel (AID 1172). Also: test concentration not given here. The following applies: HepG2 viability, higher = more signal.
The nature of assay [12]: budding yeast growth changes without added modifier – OD600, strain BY4716, 24 h, basal condition, primary screen (AID 1173). The following applies: S. cerevisiae BY4716 growth, OD600, 24 h; higher = more signal, called active from +8 up or from −8 down.
Assay [13] is described as follows: viability profiling in MM1S myeloma cells – cell-based, resazurin fluorescence, basal, 24 h, PK04 Diversity Set, profiling panel (AID 1174). Also: test concentration not given here. The following applies: higher = more signal, called active from +8 up or from −8 down.
Assay [14] concerns the target Dihydroorotate dehydrogenase (quinone), mitochondrial (Plasmodium falciparum (isolate 3D7)) (UniProt Q08210). Description: inhibition of P. falciparum DHODH – biochemical, C-terminal His tag, absorbance 600 nm, primary screen (AID 1175).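 Also: recombinant parasite enzyme with a five histidine tag at its C terminus; test concentration not given here.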 The following applies: PfDHODH enzyme, DCIP absorbance 600 nm; higher = more signal, called active from +8 up or from −8 down.
A short description of assay [15]: inhibition of PAO1 biofilm formation – strain PAO1, LB-PBS medium, absorbance 600 nm, primary screen (AID 1176). Also: test concentration not given here. Conditions: P. aeruginosa PAO1 growth/biofilm, A600, 12 h; higher = more signal.
Assay [16] in a line: growth modulation of vineyard yeast isolate – strain RM11-1a, OD600, basal, 24 h, primary screen (AID 1177).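 Also: cultures grown under basal conditions with no added stressor; test concentration not given here.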 The following applies: S. cerevisiae RM11-1a growth, OD600, 24 h; higher = more signal, called active from +8 up or from −8 down.
A short description of assay [17]: growth of efflux-deficient E. coli DRC39 – strain DRC39, OD650, 24 h, E. coli filamentation inducers, primary screen (AID 1178).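 Also: growth measured as culture turbidity by optical density at 650 nm; test concentration not given here.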 The following applies: E. coli DRC39 acrAB, higher = more signal, called active from +8 up or from −8 down.
Assay [18] can be described thus: growth of efflux-deficient E. coli DRC39 – strain DRC39, OD650, 48 h, E. coli filamentation inducers, primary screen (AID 1179).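 Also: screen aims at cell division blockers that make cells filament.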 The following applies: E. coli DRC39 delta-acrAB growth, higher = more signal, called active from +8 up or from −8 down.
The nature of assay [19]: viability profiling in RPMI8226 myeloma cells – cell-based, resazurin fluorescence, basal, 24 h, PK04 Diversity Set, profiling panel (AID 1180).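 Also: RPMI8826 multiple myeloma cell line at 5000 cells per well; test concentration not given here.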 The following applies: higher = more signal.
In assay [20] the target is E3 ubiquitin-protein ligase XIAP (Homo sapiens) (UniProt P98170). Description: small molecules binding XIAP protein – biophysical, small-molecule microarray, fluorescence 635 nm, primary screen (AID 1181).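 Also: score merges 667 nm emission and signal to noise over triplicate slides.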 Conditions: higher = more signal.

Molecules are shown by their SMILES. Activity calls are given as the source filed them. Unless noted, no rule for the calls is given here.

Chain of E3 ubiquitin-protein ligase XIAP (Homo sapiens) (P98170 whole entry, looked up): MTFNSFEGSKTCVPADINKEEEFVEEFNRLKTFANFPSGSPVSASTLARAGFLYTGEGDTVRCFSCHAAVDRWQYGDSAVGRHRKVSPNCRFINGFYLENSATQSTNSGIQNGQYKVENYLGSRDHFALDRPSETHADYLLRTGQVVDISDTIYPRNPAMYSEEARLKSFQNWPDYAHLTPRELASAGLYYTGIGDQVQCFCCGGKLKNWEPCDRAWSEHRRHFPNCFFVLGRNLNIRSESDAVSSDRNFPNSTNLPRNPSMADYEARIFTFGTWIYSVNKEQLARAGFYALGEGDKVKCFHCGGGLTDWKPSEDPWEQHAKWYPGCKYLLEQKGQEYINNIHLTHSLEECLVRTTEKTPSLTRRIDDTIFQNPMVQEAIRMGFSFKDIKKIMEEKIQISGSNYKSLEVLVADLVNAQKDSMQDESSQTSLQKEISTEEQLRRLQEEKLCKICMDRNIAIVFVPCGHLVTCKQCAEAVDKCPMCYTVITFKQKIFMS
Chain of Dihydroorotate dehydrogenase (quinone), mitochondrial (Plasmodium falciparum (isolate 3D7)) (Q08210 whole entry, looked up): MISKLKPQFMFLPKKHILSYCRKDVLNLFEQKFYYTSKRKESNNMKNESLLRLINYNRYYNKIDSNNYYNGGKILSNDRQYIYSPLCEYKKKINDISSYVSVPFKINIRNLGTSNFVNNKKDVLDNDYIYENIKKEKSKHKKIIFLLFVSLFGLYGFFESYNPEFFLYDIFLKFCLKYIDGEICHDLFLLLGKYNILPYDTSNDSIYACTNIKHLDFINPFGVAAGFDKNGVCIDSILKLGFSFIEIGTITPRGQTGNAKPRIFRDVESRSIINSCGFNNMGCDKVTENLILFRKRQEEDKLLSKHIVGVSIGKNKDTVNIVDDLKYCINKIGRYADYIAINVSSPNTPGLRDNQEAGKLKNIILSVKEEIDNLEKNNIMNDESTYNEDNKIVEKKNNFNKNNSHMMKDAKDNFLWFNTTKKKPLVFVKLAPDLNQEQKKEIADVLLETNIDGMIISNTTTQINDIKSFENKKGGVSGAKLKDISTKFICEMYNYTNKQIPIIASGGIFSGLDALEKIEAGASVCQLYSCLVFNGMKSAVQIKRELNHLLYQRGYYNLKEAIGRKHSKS

For the compound `COc1cc(C(O)C2C=CC3C(=O)NC(=O)C3N2Nc2ccccn2)cc(OC)c1OC` (stereo not given), the z-score was -0.928 in [1]; -0.66 in [2]; -1.31 in [3]; -0.494 in assay [4]; 0.611 in assay [5]; -1.2 in assay [6]. Moreover, the z-score in assay [7] was -0.524 (inactive); in assay [8], -0.0982; in assay [9], -0.0424; in assay [10] it was -0.706 (inactive); in assay [11], -0.927; in assay [12], 0.979 (inactive). For the same compound, the z-score in assay [13] was -1.57 (inactive); in assay [15], 1.16 (inactive); in assay [16] it was 0.228 (inactive); in assay [17], -1.24 (inactive); in [18], -0.397 (inactive); in assay [19] it was -2.04. Further, the composite z-score in [14] is 1.14 (inactive); in [20], -0.031.

For `CO[C@H]1O[C@H](CO)[C@@H](OC(=O)Nc2cccc(F)c2)[C@H](OC(=O)Nc2ccccc2)[C@@H]1OC(=O)Nc1ccccc1`, the z-score in assay [1] is -1.61; in [2], 0.18; in assay [3] it was -2.08; in assay [4], -3.43; in [5], -4.24; in assay [6] it was -0.702. For the same compound, the z-score in [7] was -1.66 (inactive); in [8] it was -1.22; in assay [9] it was -1.07; in assay [10], -3.16 (inactive); in assay [11], -1.62; in assay [12], 0.706 (inactive). Besides, the z-score is -2.56 (inactive) in assay [13]; 0.758 (inactive) in [15]; 0.666 (inactive) in [16]; -0.002 (inactive) in [17]; -0.0057 (inactive) in assay [18]; -2.4 in assay [19]. The composite z-score in assay [14] was 0.127 (inactive); in [20], 0.0623.

Regarding `C[C@@]1([C@@H](NC(=O)c2ccc(-c3ccccc3)cc2)c2ccc(Cl)cc2)C[C@H]1C1CCCCC1`, the z-score is -1.18 in assay [1]; -0.52 in [2]; -0.934 in assay [3]; -3.43 in [4]; -4.76 in assay [5]; -2.21 in [6]. In addition, the z-score in [7] is -1.07 (inactive); in [8], -0.902; in [9] it was -2.73; in assay [10] it was 0.602 (inactive); in assay [11], -0.953; in [12] it was 1.52 (inactive). Also, the z-score in assay [13] is -2.24 (inactive); in [15], -0.195 (inactive); in assay [16] it was 2 (inactive); in [17], -0.325 (inactive); in assay [18], -0.561 (inactive); in assay [19], -6.37. The values for the composite z-score in [14] and in assay [20] were -0.0475 (inactive) and 0.119, respectively.

Consider `C=C(/C(=C/C[C@H](OC(C)=O)c1ccccc1OCCO)c1cnc2ccccc2c1)C(C)C`, for which the z-score in assay [1] is 0.689; in assay [2] it was -0.665; in [3], 0.218; in assay [4], -3.32; in [5], -2.23; in assay [6], 0.469. For the same compound, the z-score is -1.34 (inactive) in [7]; 0.251 in assay [8]; -0.685 in assay [9]; -0.0361 (inactive) in assay [10]; -0.558 in [11]; 0.323 (inactive) in assay [12]. The z-score was -1.09 (inactive) in assay [13]; 2.19 (inactive) in assay [15]; 1 (inactive) in assay [16]; -0.672 (inactive) in assay [17]; -0.622 (inactive) in [18]; -0.817 in [19]. Besides, the values for the composite z-score in [14] and in assay [20] were -5.2 (inactive) and -0.238, respectively.

Turning to `C=CCOC(=O)[C@H]1[C@@H]2C(=O)O[C@@H](c3ccccc3)[C@@H](c3ccccc3)N2[C@@H](c2ccc(OCCOC(=O)[C@H]3C[C@H]4C(=O)N[C@@H](CCCCNC(C)=O)C(=O)N4[C@H]3c3cccc(OCCO)c3)cc2)[C@]12C(=O)Nc1ccccc12`, the z-score was -0.112 in [1]; 0.457 in assay [2]; -0.696 in assay [3]; -0.297 in assay [4]; 0.728 in assay [5]; -0.235 in assay [6]. Also, the z-score in assay [7] is 1.91 (inactive); in [8], -0.0898; in assay [9], -0.67; in assay [10], 0.319 (inactive); in assay [11], 0.514; in assay [12], 0.922 (inactive). Further, the z-score was 0.618 (inactive) in [13]; 3.14 (inactive) in [15]; 1.29 (inactive) in [16]; 0.561 (inactive) in assay [17]; -0.581 (inactive) in [18]; 0.491 in assay [19]. Also, the values for the composite z-score in assay [14] and in assay [20] were 0.592 (inactive) and -0.0338, respectively.

On to `CN(C)C(=O)[C@@]1(CCS(=O)(=O)c2ccccc2)COC(c2ccc(OCCCO)cc2)=N1`, for which the z-score was -0.245 in assay [1]; -0.0285 in [2]; -1.28 in assay [3]; -2.08 in [4]; -2.36 in assay [5]; -1.09 in assay [6]. In addition, the z-score in [7] was -0.0809 (inactive); in assay [8], -0.476; in assay [9], -1.49; in assay [10], -2.54 (inactive); in assay [11], -0.837; in [12], 1.14 (inactive). The z-score in assay [13] was -2.38 (inactive); in [15], 1.03 (inactive); in assay [16] it was 1.08 (inactive); in assay [17] it was 0.73 (inactive); in assay [18], 0.56 (inactive); in assay [19] it was -2.08. The composite z-score in assay [14] is 0.989 (inactive); in assay [20] it was -0.0502.

With `CCOC(=O)C[C@H]1[C@H](OC(=O)c2ccc(-c3ccccc3)cc2)[C@@H](NC(=O)Cc2ccc(OC)cc2)c2cc(OCCCO)ccc2N1C(=O)c1ccccc1`, the z-score in assay [1] is -0.137; in assay [2], 0.533; in assay [3] it was -0.42; in assay [4], 0.57; in assay [5], -0.432; in assay [6] it was 1.37. In addition, the z-score in assay [7] is -1.03 (inactive); in assay [8], 0.0293; in assay [9], -0.102; in assay [10] it was -0.657 (inactive); in assay [11], -0.616; in [12], 0.695 (inactive). The z-score in assay [13] was -0.113 (inactive); in [15], -0.252 (inactive); in assay [16] it was 0.87 (inactive); in assay [17], 0.303 (inactive); in [18], 0.339 (inactive); in assay [19], 0.0662. Also, the figures for the composite z-score in assay [14] and in assay [20] were 0.11 (inactive) and 0.15, respectively.

As to `CCCCCN1CC=CC23O[C@@H]4/C=C\CCC(C)OC(=O)C4[C@H]2C(=O)N(C(C)CO)[C@@H]3C1=O` (stereo not given in full), the z-score in assay [1] was 0.342; in assay [2], 0.287; in assay [3] it was 0.356; in [4], 0.508; in assay [5], 0.311; in assay [6], 0.558. Besides, the z-score in assay [7] is -0.00375 (inactive); in [8] it was 0.724; in [9] it was -0.759; in [10] it was 1.02 (inactive); in assay [11] it was 0.194; in [12] it was 0.142 (inactive). The z-score is -0.139 (inactive) in [13]; -0.0153 (inactive) in [15]; 0.449 (inactive) in assay [16]; 0.866 (inactive) in assay [17]; 0.657 (inactive) in assay [18]; 1.07 in assay [19]. Besides, the composite z-score is 0.005 (inactive) in [14] and -0.127 in assay [20].

Consider `C=CCC(OC(C)=O)[C@@H]1[C@@H](N(Cc2ccc(-c3ccccc3)cc2)C(=O)c2cccc3ccccc23)c2cc(OCCCO)ccc2N1C(=O)c1ccc(-c2ccccc2)cc1` (stereo not given in full), for which the z-score was 0.143 in [1]; 0.286 in assay [2]; 0.391 in assay [3]; 0.139 in assay [4]; -0.094 in assay [5]; 3.13 in assay [6]. In addition, the z-score in [7] is 0.266 (inactive); in assay [8], -0.745; in assay [9], -0.00624; in assay [10], 0.126 (inactive); in assay [11], -0.398; in [12] it was -0.467 (inactive). For the same compound, the z-score in [13] was 0.395 (inactive); in assay [15], -0.0391 (inactive); in assay [16], -0.768 (inactive); in [17], 1.59 (inactive); in [18] it was 0.734 (inactive); in [19], 0.234. The results for the composite z-score in assay [14] and in assay [20] were -0.0355 (inactive) and -0.411, respectively.
